# Article PMC4552634, “A New Set of Chemical Starting Points with Plasmodium falciparum Transmission-Blocking Potential for Antimalarial Drug Discovery” (PLoS ONE, 2015)
# Out of some 13,000 compounds screened, about 3,200 (25%) showed an effect of 50% or more. Some of the results follow.
# Tested on: P. falciparum stage V gametocytes
# Set-up: BacTiter-Glo ATP luminescence viability of purified stage V gametocytes in 384-well plates, per cent inhibition versus DMSO
# Settings: 48 h, 5 µM; inhibitor
row,Compound,% Inhibition [%]
1,CS(=O)(=O)c1ccc(CCNCc2ccc(-c3ccc(CNC4Cc5ccccc5C4)cc3)nc2)cc1 [TCMDC-141615],5.211
2,N#Cc1ccc(-c2ccc(OCC(O)CN3CCCN(C(=O)C(c4ccc5c(c4)OCO5)N4CCN(C/C=C/c5ccccc5)CC4)CC3)cc2)cc1 (centres unmarked) [TCMDC-141496],18.87
3,Cc1ccc(O)cc1Nc1ccnc2cc(-c3cccc(CNCCS(C)(=O)=O)c3)ccc12 [TCMDC-138472],-16.38
4,CN1CCCC(COc2cc3c(cc2Br)CCN3C(=O)Nc2ccc(-c3ccncc3)c(Cl)c2)C1 (centres unmarked) [TCMDC-139230],96.61
5,COCCCNc1sc(S(=O)(=O)c2ccccc2)nc1S(=O)(=O)c1ccc(Cl)cc1 [TCMDC-124764],-6.212
6,CCc1cccc2c(C#N)cn(CC(=O)NCCc3ccccc3)c12 [TCMDC-124363],56.03
7,O=C(NCCc1ccc(Cl)c(Cl)c1)[C@@H]1CCCN1C(=O)c1ccc(O)c(-c2ccc(Cl)c(Cl)c2)c1 [TCMDC-140871],35.67
8,CN1CCC(C(=O)Nc2cccc(-c3ccc(-c4nc5ccccc5[nH]4)cc3)c2)CC1 [TCMDC-132186],-0.3438
9,Nc1nc(N)c2c(ccc3[nH]c(-c4ccccc4Cl)nc32)n1 [TCMDC-137840],117.2
10,Cc1cc2nc(-c3ccc(OCC(=O)NCc4ccc(C(C)(C)C)cc4)cc3)[nH]c2cc1C [TCMDC-140440],63.48
11,COc1ccc(F)cc1-c1cccc(CNC2CCN(CC3Cn4c(=O)ccc5ccc(F)c3c54)CC2)c1 (centres unmarked) [TCMDC-134406],-45.9
12,Cc1noc(C)c1-c1cccc(CNCc2ccc(-c3ccc(-c4nc5ccccc5[nH]4)s3)cc2)c1.O=C(O)C(F)(F)F [TCMDC-133049],5.306
13,CC(C)(C)c1ccc2nc(-c3ccc(C(=O)NC4CCN(Cc5ccccc5)CC4)s3)[nH]c2c1 [TCMDC-140514],58.98
14,c1ccc(COc2ccc(C3CCCCC3)cc2)nc1 [TCMDC-131330],8.048
15,CCCc1ccc(S(=O)(=O)Nc2ccc3c(c2)CCC3)cc1 [TCMDC-125822],10.44
16,NCc1ccc(CNCc2cccc(-c3cccc(-c4nc5ccccc5[nH]4)c3)c2)cc1 [TCMDC-132817],74.49
17,COc1cc(CCNCC(O)c2ccc([N+](=O)[O-])c(OCc3ccccc3)c2)cc(OC)c1OC (centres unmarked) [TCMDC-132008],19.76
18,CN(c1ccc(C(=O)N[C@@H](CCC(=O)O)C(=O)O)cc1)S(=O)(=O)c1ccc2nc(N)[nH]c(=O)c2c1 [TCMDC-137344],2.989
19,COc1cc2nc(NCCCOC(C)C)n3nc(-c4ccccc4)nc3c2cc1OC [TCMDC-124450],5.714
20,CC[C@H]1CN2CC[C@H]1C[C@H]2[C@H](O)c1cc(N2CCC3CCCCC3C2)nc2ccc(OC)cc12 (stereo partly drawn) [TCMDC-141440],90.7
21,CC(C)CN1CCN(c2nc(C#N)c3c(c2C(=S)NC2CCCCC2)CC(C)(C)OC3)CC1 [TCMDC-124173],83.9
22,OC[C@H](Nc1nc(C(Oc2ccccc2)c2ccccc2)nc2[nH]ncc12)c1ccccc1 (some centres unmarked) [TCMDC-136552],43.31

row,Compound,% Inhibition [%]
1,COc1ccc(S(=O)(=O)Nc2cc(C)cc(Br)c2OC)cc1N1CCN(C(=O)C(Cl)(Cl)Cl)CC1 [TCMDC-139808],8.102
2,Cc1ccc2nc3c(cc(C(=O)NCCc4ccccc4)c(=N)n3CCCOC(C)C)c(=O)n2c1 [TCMDC-125408],-18.91
3,Cc1ccccc1C1CCN(c2ncc(C(=O)Nc3ccccc3)cc2Cl)CC1 [TCMDC-134630],-30.75
4,C[C@H](NC(=O)[C@H](CCCCNC(=O)OC(C)(C)C)NC(=O)OC(C)(C)c1ccc(-c2ccccc2)cc1)C(=O)OCc1ccccc1 [TCMDC-131396],15.4
5,C[C@@H](CNc1ccnc(Nc2ccc3[nH]c(=O)[nH]c3c2)n1)c1ccccc1 [TCMDC-136803],-37.25
6,C(=N\Nc1nccc2sc(-c3cccnc3)cc12)/c1cccnc1 [TCMDC-135297],-1.822
7,Cc1cc(NC(=O)NCCN2CCC(NC(=O)c3ccc(F)cc3)CC2)c2ccccc2n1 [TCMDC-136173],91.01
8,COc1ccc2nc(-c3ccc(C(=O)NCCCN4CCN(c5cc(Cl)ccc5OC)CC4)cc3)[nH]c2c1 [TCMDC-140024],-1.879
9,CC(C)Nc1nc(NCCc2cnc[nH]2)nc(NCc2cccc3ccccc23)n1 [TCMDC-139736],1.941
10,COc1ccc(S(=O)(=O)N(c2cc(Br)cc3c2OCC3)S(=O)(=O)c2ccc(OC)c(N3CCN(C)CC3)c2)cc1N1CCN(C)CC1 [TCMDC-139809],54.84
11,COc1ccc(Nc2nccc(NCCNC(=O)c3cc4ccccc4s3)n2)cc1 [TCMDC-133643],10.68
12,Cn1ccnc1CCC(=O)Nc1ccc(Cl)cc1C(=O)Nc1ccc(Cl)cc1 [TCMDC-136703],12.32
13,COc1cc2nc(NCC3CCN(C(=O)c4ccc(-c5ccc(C(=O)N(C)C)cc5C)cc4)CC3)nc(N)c2cc1OC [TCMDC-138182],-26.73
14,COc1cc(C=CC(=O)N2CCC(CN3CCC(c4c[nH]c5ccccc45)CC3)CC2)cc(OC)c1 [TCMDC-139945],-6.368
15,Cc1c(Cn2ncc(N3CCC(N)CC3)c(Cl)c2=O)cccc1NC(=O)Nc1ccc(-c2ccccc2)cc1 [TCMDC-141931],109.1
16,CCCCCN1CCCCC(NS(=O)(=O)c2ccc(C(=O)Nc3ccc(C(F)(F)F)cc3)cc2)C1 (stereo not drawn) [TCMDC-133681],-39.58
17,Nc1cc(-c2cc3c(OCc4ccccc4)cccc3[nH]2)ccn1 [TCMDC-134290],-55.8
18,Oc1cc(-c2nc(-c3ccccc3)[nH]c2-c2ccncc2)ccc1Cl [TCMDC-139660],-47.58
19,CC(C)(C)c1cc(C(=O)N2CCN(c3ncnc4ccsc34)CC2)n(Cc2ccccc2)n1 [TCMDC-133771],-19.67
20,CCn1ccc2c3c(N)nc(N)nc3ccc21 [TCMDC-139864],0.4857
21,C[C@@H](Oc1cc(-n2cnc3ccc(NC(=O)NC(C)(C)C)cc32)sc1C(N)=O)c1ccccc1Cl [TCMDC-135806],66.79
22,N#Cc1ccc2c(c1)CCN(CCC1CCC(NC(=O)c3cc4cccc(Cl)c4[nH]3)CC1)CC2 (centres unmarked) [TCMDC-139685],-1.386
